These compounds were tested against LIM domain kinase 1 (Homo sapiens) (UniProt P53667). Conditions: at 10 µM.
Chain of LIM domain kinase 1 (Homo sapiens) (P53667 whole entry, looked up, the tested form may be a part): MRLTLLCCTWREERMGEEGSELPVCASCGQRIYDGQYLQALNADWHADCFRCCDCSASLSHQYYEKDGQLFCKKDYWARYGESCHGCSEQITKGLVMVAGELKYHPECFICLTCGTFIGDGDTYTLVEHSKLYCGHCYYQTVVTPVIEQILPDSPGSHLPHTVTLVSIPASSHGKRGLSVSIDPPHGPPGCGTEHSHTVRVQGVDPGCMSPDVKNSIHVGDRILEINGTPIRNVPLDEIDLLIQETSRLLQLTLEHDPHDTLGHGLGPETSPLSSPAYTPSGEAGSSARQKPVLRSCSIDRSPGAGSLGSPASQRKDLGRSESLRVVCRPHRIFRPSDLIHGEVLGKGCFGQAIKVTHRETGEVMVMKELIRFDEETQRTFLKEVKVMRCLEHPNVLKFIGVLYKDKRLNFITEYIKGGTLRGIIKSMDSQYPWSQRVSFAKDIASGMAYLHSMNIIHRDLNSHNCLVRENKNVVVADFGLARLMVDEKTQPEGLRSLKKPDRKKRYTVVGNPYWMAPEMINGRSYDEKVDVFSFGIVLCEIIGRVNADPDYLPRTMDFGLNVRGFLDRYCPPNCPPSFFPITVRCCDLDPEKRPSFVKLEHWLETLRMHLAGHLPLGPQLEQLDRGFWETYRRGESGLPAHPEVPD

Structure (SMILES)	residual activity [%]
CN([C@@H](Cc1ccc(OS(=O)(=O)c2cccc3cnccc23)cc1)C(=O)N1CCN(c2ccccc2)CC1)S(=O)(=O)c1cccc2cnccc12	86
O=C(Nc1nc2ccccc2n1CCN1CCOCC1)c1cccc([N+](=O)[O-])c1	88
NC(=O)c1cccc(-c2cc(Nc3ccc(OC(F)(F)F)cc3)ncn2)c1	94
O=C1C(Cl)=C(N2C(=O)CCC2=O)C(=O)c2ccccc21	81
N#Cc1c(NC(=O)c2cccc3ccccc23)sc2c1CCCC2	82
CC(C)[C@H](CO)Nc1nc(Nc2cc(N)cc(Cl)c2)c2ncn(C(C)C)c2n1	85
Nc1n[nH]c2nc3ccccc3nc12	67
CSc1nc(-c2ccc(F)cc2)c(-c2ccnc(NC(C)c3ccccc3)c2)[nH]1 (stereo unspecified)	71
O=C(c1ccccc1)c1ccc(N2CCOCC2)cc1O	80
O=C1Nc2ccccc2/C1=C\c1c(Cl)[nH]c2ccccc12	71
Nc1nccc(-c2c(-c3ccc(F)cc3)ncn2C2CCNCC2)n1	25
CC(C)N(CCC(=O)c1ccc2ccccc2c1)Cc1ccccc1	85
O=S(=O)(NCCNC/C=C/c1ccc(Br)cc1)c1cccc2cnccc12	29
COc1cc2nccc(Oc3ccc(NC(=O)Nc4cc(C)on4)c(Cl)c3)c2cc1OC	14
O=C1NC(=O)C(c2c[nH]c3ccccc23)=C1c1c[nH]c2ccccc12	50
O=C1Cc2c([nH]c3ccc(Br)cc23)-c2ccccc2N1	80
O=C1NC(=O)C(c2cn(CCCn3ccnc3)c3ccccc23)=C1Nc1ccccc1	41
O=c1cc(N2CCOCC2)oc2c(-c3ccccc3)cccc12	80

Each compound was assayed against T1, Serine/threonine-protein kinase STK11 (Homo sapiens) (UniProt Q15831). Conditions: at 1 µM.
T1 sequence (whole entry): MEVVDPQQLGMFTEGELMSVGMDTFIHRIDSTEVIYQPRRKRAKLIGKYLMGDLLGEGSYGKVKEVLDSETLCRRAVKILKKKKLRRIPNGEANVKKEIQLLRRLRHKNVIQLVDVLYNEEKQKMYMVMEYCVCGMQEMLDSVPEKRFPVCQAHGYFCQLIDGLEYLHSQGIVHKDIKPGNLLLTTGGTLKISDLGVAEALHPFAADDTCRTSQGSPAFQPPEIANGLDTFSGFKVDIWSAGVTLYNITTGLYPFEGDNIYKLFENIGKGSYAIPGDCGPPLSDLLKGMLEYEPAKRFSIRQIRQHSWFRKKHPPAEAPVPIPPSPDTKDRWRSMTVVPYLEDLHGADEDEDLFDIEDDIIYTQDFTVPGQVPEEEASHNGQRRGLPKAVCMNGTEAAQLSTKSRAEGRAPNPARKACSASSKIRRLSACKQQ

Structure (SMILES)	residual activity [%]
N#C/C(=C1/Nc2ccccc2S1)c1ccnc(NCCc2cccnc2)n1	96
O=S(=O)(c1cccc2cnccc12)N1CCCNCC1	100
N#C/C(=C\c1ccc(O)c(O)c1)C(=O)NCc1ccccc1	102
O=C(Nc1nc2ccccc2n1CCN1CCOCC1)c1cccc([N+](=O)[O-])c1	100
NC(=O)c1cccc(-c2cc(Nc3ccc(OC(F)(F)F)cc3)ncn2)c1	95
O=C(Nc1ccc(Cl)cc1)c1ccccc1NCc1ccncc1	101
O=C1C(Cl)=C(N2C(=O)CCC2=O)C(=O)c2ccccc21	94
N#Cc1c(NC(=O)c2cccc3ccccc23)sc2c1CCCC2	86
Nc1n[nH]c2nc3ccccc3nc12	126
COc1cc2nccc(Oc3ccc(NC(=O)Nc4cc(C)on4)c(Cl)c3)c2cc1OC	99
O=C1NC(=O)C(c2c[nH]c3ccccc23)=C1c1c[nH]c2ccccc12	100
O=C1Cc2c([nH]c3ccc(Br)cc23)-c2ccccc2N1	97
O=C1NC(=O)C(c2cn(CCCn3ccnc3)c3ccccc23)=C1Nc1ccccc1	100
